Measurements: PubChem BioAssay

The compounds below were run on XIP peptide (Xip251-270) (assay: small-molecule binders of XIP peptide, primary screen, biochemical, small-molecule microarray, fluorescence 635/667 nm, 0.5 µg/mL protein (AID 1183)). Conditions: small-molecule microarray binding, fluorescence 635 nm; higher = more signal.
In the case of `C=CCOC(=O)[C@@H]1[C@H]2C(=O)O[C@H](c3ccccc3)[C@H](c3ccccc3)N2[C@H](c2ccc(OCCOC(=O)[C@H]3C[C@H]4C(=O)N[C@@H](CCCCN(C)C)C(=O)N4[C@H]3c3cccc(OCCO)c3)cc2)[C@@]12C(=O)Nc1ccc(I)cc12`, the composite z-score is reported as 0.817.
Compound `O=C1O[C@@H](c2ccccc2)[C@@H](c2ccccc2)N2[C@@H](c3ccccc3OCCO)[C@]3(C(=O)Nc4ccc(C#CCCO)cc43)[C@@H](C(=O)N3CCN(c4ncccn4)CC3)[C@H]12` has a composite z-score of 0.617.
Compound `CC1CC/C=C\[C@H]2OC34C=CCN(C(C)C)C(=O)[C@H]3N(CCCCCO)C(=O)[C@@H]4C2C(=O)O1` (some centres undefined) has a composite z-score of -1.17.
Work on `CCOC(=O)C1=CC[C@@H](c2ccccc2C(F)(F)F)N(S(=O)(=O)c2ccc(C)cc2)C1` yielded a composite z-score of 0.667.
For `COC(=O)[C@@]1(Cc2ccccc2)[C@H]2c3cc(C(=O)N4CCCC4)n(Cc4ccsc4Br)c3C[C@H]2CN1C(=O)c1ccccc1`, the composite z-score was 0.77.
For `Cc1ccc(S[C@]2(C(=O)O)CC(=O)N(Cc3ccccc3Cl)[C@@H]2c2ccc(CO)cc2)cc1`, the composite z-score was -0.0477.
`C[C@]1(C(=O)O)c2ccccc2C(=O)N(Cc2ccccc2)[C@H]1c1ccc(CO)cc1` gave a composite z-score of 0.416.
With `COCCCNC(=O)[C@@]1(Sc2ccc(C)cc2)CC(=O)N(C2Cc3ccccc3C2)[C@@H]1c1ccc(CO)cc1I` the composite z-score was -0.314.
`CCOC(=O)C[C@H]1[C@H](OC(=O)c2ccc(-c3ccccc3)cc2)[C@@H](NC(=O)C2CCCCC2)c2cc(OCCCO)ccc2N1C(=O)c1ccccc1` showed a composite z-score of 0.379.
For `CCCC=C(CCC)[C@@H](NP(=O)(c1ccccc1)c1ccccc1)c1ccc(C(F)(F)F)cc1`, the composite z-score was 0.258.
Compound `O=C1c2ccccc2[C@@]2(Cc3ccccc3N(C3CC3)C2=O)[C@H](c2ccc(CO)cc2)N1C1CCCCC1` has a composite z-score of -0.76.
`[N-]=[N+]=NCc1ccccc1C[C@]1(C(=O)NCC(O)CO)N=C(c2ccc(OCCCO)cc2)O[C@H]1c1ccccc1CN=[N+]=[N-]` (some centres undefined) showed a composite z-score of 0.75.
Work on `C=C(C(=O)CC[C@H](OC(=O)c1cccnc1)c1ccc(CO)o1)C(C)C` yielded a composite z-score of 0.62.
Work on `CC(C)N1CC=CC23O[C@@H]4C=CCOC(=O)[C@@H]4[C@H]2C(=O)N(C(C)CO)[C@@H]3C1=O` (some centres undefined) yielded a composite z-score of 0.291.
Compound `COc1cc2c(cc1OC)CN(C(=O)[C@@H]1[C@H]3C(=O)O[C@H](c4ccccc4)[C@H](c4ccccc4)N3[C@H](c3ccccc3OCCO)[C@@]13C(=O)Nc1ccc(C#CC4(O)CCCCCC4)cc13)CC2` has a composite z-score of 0.822.
In the case of `COc1ccc(NN2C(C(O)c3ccccn3)C=CC3C(=O)N(C4CCCCC4)C(=O)C32)cc1` (centres undefined), the composite z-score is reported as 0.913.
For `O=C(O)[C@H]1C[C@H]2C(=O)N3CCC[C@H]3C(=O)N2[C@H]1c1cccc(OCCO)c1`, the composite z-score was 0.335.
`CCOC(=O)C[C@H]1[C@H](OC(=O)Cc2ccc3c(c2)OCO3)[C@@H](NC(=O)Cc2ccc(OC)cc2)c2cc(OCCCO)ccc2N1C(=O)c1ccccc1` was tested, and the composite z-score was -0.0883.
`O=c1cccc(-c2cccc(Cl)c2)o1` was tested, and the composite z-score was 0.108.
Compound `COC(=O)[C@@]1(Cc2ccccc2)[C@H]2c3cc(C(=O)N4CCCC4)[nH]c3C[C@H]2CN1C(=O)c1ccccc1` has a composite z-score of 0.659.
`C=C(CCCC)/C(=C/C[C@@H](OC(C)=O)c1ccc(CO)o1)c1cc(C(=O)OC)ccc1OC` was tested, and the composite z-score was 0.778.
Compound `CC(C)CN1C(=O)[C@@]2(Cc3ccccc31)c1ccccc1C(=O)N(Cc1ccccc1C(F)(F)F)[C@H]2c1ccc(CO)cc1` has a composite z-score of -0.0449.
With `CCOC(=O)C[C@H]1[C@H](OC(=O)Cc2ccc3c(c2)OCO3)[C@@H](NC(=O)C2CCCCC2)c2cc(OCCCO)ccc2N1C(=O)c1ccc2ccccc2n1` the composite z-score was 0.639.
`C[C@@H](OCc1ccccc1)C1NC(=O)[C@@]23C(=O)N[C@@H](Cc4ccccc4)C2[C@H](C)[C@@]2(C)O[C@H]2C3/C=C/C/C=C\CNC(=O)CNC1=O` (some centres undefined) showed a composite z-score of -0.796.
For `C=C(C(=O)CC[C@H](OC(C)=O)c1cccc(OCCO)c1)C(C)C`, the composite z-score was 0.565.
`CC=CC(O)C1C=CC2C(=O)N(c3ccccc3)C(=O)C2N1Nc1ccc([N+](=O)[O-])cc1` (centres undefined) gave a composite z-score of 0.135.
In the case of `CC(C)C(O)C1C=CC2C(=O)N(C)C(=O)C2N1Nc1ccccc1` (centres undefined), the composite z-score is reported as 0.655.
`O=C1c2ccccc2[C@](Cc2ccccc2I)(C(=O)NCc2ccccc2)[C@H](c2ccc(CO)cc2)N1C1CCCCC1` was tested, and the composite z-score was 0.713.
With `O=C1C2C=CC(C(O)c3cc(C(F)(F)F)cc(C(F)(F)F)c3)N(Nc3ccc([N+](=O)[O-])cc3)C2C(=O)N1c1ccccc1` (centres undefined) the composite z-score was 0.802.
